# Hits are enriched below; roughly 1.1% of the tested compounds scored in any of these assays.
# MOR-DOR ag-1 = OPRM1-OPRD1 heterodimerization agonism; P35372+P41143; activation, % at 9.3 µM; cells, luminescence; actives 0.3% (n = 340,000);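 also: 0% = vehicle-treated cells and 100% = reference agonist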
# Target sequence (P35372 whole entry, looked up): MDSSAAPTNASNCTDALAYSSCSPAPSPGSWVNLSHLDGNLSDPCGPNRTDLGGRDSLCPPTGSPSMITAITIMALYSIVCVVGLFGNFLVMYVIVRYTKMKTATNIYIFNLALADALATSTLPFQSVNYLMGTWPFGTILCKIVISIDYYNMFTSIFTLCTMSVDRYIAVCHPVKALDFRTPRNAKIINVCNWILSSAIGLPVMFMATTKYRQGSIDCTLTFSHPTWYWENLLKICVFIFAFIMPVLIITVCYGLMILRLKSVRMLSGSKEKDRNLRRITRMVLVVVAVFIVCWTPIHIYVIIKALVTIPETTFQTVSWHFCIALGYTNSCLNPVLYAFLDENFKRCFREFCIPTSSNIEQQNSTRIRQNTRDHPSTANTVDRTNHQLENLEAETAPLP
# Target sequence (P41143 whole entry, looked up): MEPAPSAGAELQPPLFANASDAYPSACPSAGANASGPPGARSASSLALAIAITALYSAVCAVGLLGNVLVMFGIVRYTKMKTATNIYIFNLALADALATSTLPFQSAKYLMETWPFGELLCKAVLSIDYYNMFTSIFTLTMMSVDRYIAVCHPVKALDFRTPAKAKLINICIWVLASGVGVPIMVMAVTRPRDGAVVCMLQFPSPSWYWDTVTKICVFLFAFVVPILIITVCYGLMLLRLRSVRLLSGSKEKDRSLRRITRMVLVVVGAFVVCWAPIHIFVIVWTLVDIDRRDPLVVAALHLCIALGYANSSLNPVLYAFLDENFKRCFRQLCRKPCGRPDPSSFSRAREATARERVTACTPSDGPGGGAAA
# MOR-DOR inv ag = inverse agonist of human OPRM1-OPRD1 heterodimerization; actives 0.21% (n = 340,000); P35372+P41143; inhibition, % at 9.3 µM; cell-based MOR-DOR heterodimer luminescence, inverse agonism; in the data active = inhibition above about 22%, passing the limit was not always enough;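 also: 0% = cells with DMSO and 100% = wells without cells with DMSO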
# HTR5A inv ctr = counter-screen for OPRM1-OPRD1 inverse agonists: human HTR5A inverse agonism. HTR5A cell line, luminescence. actives 0.083% (n = 340,000). AID 504634. inhibition, % at 9.3 µM. P47898; in the data active = inhibition mostly above about 23%, no sharp cut-off; inactive = mostly below about 18%;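 also: 0% = cells with DMSO and 100% = no-cell wells with DMSO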
# HTR5A ag = activates human HTR5A in OPRM1-OPRD1 agonist counter-screen; HTR5A agonist assay, luminescence, cell-based; activation, % at 9.3 µM; actives 0.61% (n = 340,000); AID 504692; in the data active = activation mostly above about 9.5%, no sharp cut-off; inactive = mostly below about 7.6%;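 also: 0% = cells with vehicle only and 100% = reference agonist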
# MOR-DOR ag-2 = counter-screen for HTR5A agonists: OPRM1-OPRD1 heterodimerization agonism; AID 504913; activation, % at 9.3 µM; shares compounds with HTR5A ag; U2OS counter-screen cells, complementation luminescence, 3 h; actives 13% (n = 800)
# HTR5A ag confirm = HTR5A (human) agonism, confirmation | shares compounds with HTR5A ag | HTR5A agonist cell assay, luminescence | activation, % at 9.3 µM | actives 17% (n = 800) | AID 504915; in the data active = activation above about 17%;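 also: 0% = cells with vehicle only and 100% = full reference agonist response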
# Active calls of the source: *; · = no result given; ! = a repeat was not active. Rule as the data show it, unless noted: active = activation above about 18%; inactive = the rest.
SMILES,MOR-DOR ag-1,MOR-DOR inv ag,HTR5A inv ctr,HTR5A ag,MOR-DOR ag-2,HTR5A ag confirm
COc1ccc(-c2csc(NC(C)c3nc4cc(C(=O)NCCCO)ccc4n3Cc3ccc(C)cc3)n2)cc1 (stereo not given),-1,4,-143,30*,0,38*
O=C(COC(=O)c1ccc(F)c(S(=O)(=O)N2CCOCC2)c1)NCc1ccc(Cl)cc1,0,-1,10,2,·,·
COc1ccc(N(CC(=O)NN=C2CCN(C)CC2)S(=O)(=O)c2ccc(NC(C)=O)cc2)cc1,0,3,1,0,·,·
Cc1ccc2oc(=O)c3cnn(CC(=O)NC4CCCCC4C)c3c2c1 (stereo not given),0,-2,-54,21*,1,0
COc1ccc(N(C(=O)c2ccco2)C(C(=O)NC2CCCCC2)c2cccs2)cc1OC (stereo not given),-2,12,-16,6,·,·
CC1Cc2ccccc2N1C(=O)Cn1nc(C(=O)O)c2ccccc2c1=O (stereo not given),-2,12,-160,63*,0,-4
O=C(O)c1ccccc1C(=O)Nc1ccc(Br)c(C(F)(F)F)c1,-1,6,-5,-4,·,·
O=C(N/N=C\c1c(O)ccc2ccccc12)c1ccc(O)cc1,0,0,13,6,·,·
O=C1C2C3C=CC(C3)C2C(=O)N1c1ccc(N2CCN(c3ccccn3)CC2)c([N+](=O)[O-])c1 (stereo not given),2,-9,10,-1,·,·
COc1ccc(N2CCN(C(=O)c3ccc(CNS(=O)(=O)c4ccc(C)cc4)cc3)CC2)cc1,0,-1,1,1,·,·
Cc1cccc2cc(CNCC3CCCO3)c(Cl)nc12 (stereo not given),-1,5,-41,15*,0,-1
O=C(c1ccc(Cn2c(=O)[nH]c3ccccc3c2=O)cc1)N1CCN(c2ccccc2)CC1,6,-32,-4,15*,1,8
O=C(CN1C(=O)C2C3CCC(C3)C2C1=O)OCC(=O)c1ccccc1 (stereo not given),-3,15,3,-2,·,·
O=C(CSCc1cccc(Cl)c1)Nc1ccccc1-c1ccccc1,7,-41,-12,0,·,·
CCOc1ccc(-c2c[n+]3c(n2-c2ccccc2)CCCCC3)cc1,-1,5,10,0,·,·
O=C(CSc1ccccc1)NCC1(N2CCCCC2)CCCCC1,-1,6,-8,17*,23*,6
CCOc1ccc(C(=O)N2CCN(Cc3ccccc3)CC2)cc1OCC,0,0,-1,16*,4,-1
CCOc1ccc(CN2CCN(CC(O)Cn3c4ccccc4c4ccccc43)CC2)cc1 (stereo not given),1,-7,3,8,·,·
Cc1cc(C)c2c(c1)SC1=NC(c3ccccc3)(C(F)(F)F)NC(=O)N12 (stereo not given),5,-30,8,16*,3,5
O=S(=O)(NCc1ccc(F)cc1)c1cccc(S(=O)(=O)N2CCOCC2)c1,4,-27,-51,20*,1,0
Cc1c(N=C/C=C2/N(C)c3ccccc3C2(C)C)c(=O)n(-c2ccccc2)n1C,0,-1,-85,22*,0,29*!
CC1N(O)C(c2ccc(Cl)cc2Cl)N(O)C1(C)C (stereo not given),-1,5,-22,-1,·,·
CCOc1ccc(NC(=O)c2cc(=O)[nH]c3ccccc23)cc1,-1,7,-44,16*,21*,-1
O=C(CC1CCCCC1)NCc1ccccc1Cl,-3,15,5,6,·,·
CCn1c(N2CCN(S(=O)(=O)c3ccc(Cl)cc3)CC2)nc2ccccc21,4,-20,-41,16*,3,-1
SMILES,MOR-DOR ag-1,MOR-DOR inv ag,HTR5A inv ctr,HTR5A ag,MOR-DOR ag-2,HTR5A ag confirm
CCCN1/C(=C2/SC(=S)N(CC)C2=O)C=Cc2ccccc21,-2,14,2,-3,·,·
Cc1ccc2c(cnn2C(=O)CCCC(=O)NC(C)c2ccccc2)c1 (stereo not given),-2,13,-46,15,·,·
COc1ccc(OC)c2sc(N(CCN(C)C)C(=O)/C=C/c3cccs3)nc12,6,-29,-28,8,·,·
Cc1cc(C(F)F)nn1CC(=O)NC1C(=O)N2C(C(=O)O)=C(CSc3nnnn3C)CSC12 (stereo not given),1,-3,-10,1,·,·
O=C(COc1ccccc1Cl)Nc1ccc(NC(=O)c2ccco2)cc1,-3,14,2,-1,·,·
S=C(NNc1ccnc2cc(Cl)ccc12)Nc1ccccc1Cl,5,-23,-29,2,·,·
NC(=O)c1ccc(NC(=O)COC(=O)CCSc2ccccc2)cc1,-3,16,-42,15*,7,7
Cc1nc(NC(=O)c2cc3ccccc3o2)ccc1Br,1,-5,-52,22*,4,0
Cc1ccc(NC(=S)N/N=C2\CC(C)(C)Oc3ccc(O)cc32)cc1,0,-2,19,-7,·,·
O=C(CN1CCOCC1)Nc1ncc(Cc2ccccc2Cl)s1,-1,7,1,5,·,·
COc1ccc(-c2nn(-c3ccccc3)cc2/C=C/C(=O)N(C)CC(=O)Nc2cccc(F)c2)cc1OC,0,-1,11,15*,2,1
COc1ccccc1N(C)S(=O)(=O)c1ccc(C(=O)N2CCCc3ccccc32)cc1,0,1,-8,2,·,·
COc1cc(OC)cc(C(=O)Nc2ccc(S(=O)(=O)Nc3nc(C)cc(C)n3)cc2)c1,-1,7,-1,0,·,·
COc1ccc(CN(C(=O)CSc2nnc(-c3c[nH]c4ccccc34)o2)c2ccc(F)cc2)cc1OC,4,-23,-44,16*,27*,1
O=C(Nc1cccc(F)c1)C1CCCN1C(=O)OCc1ccccc1 (stereo not given),-4,20,18,-1,·,·
Cc1ccc2sc(N(CCCN(C)C)C(=O)c3ccc(S(=O)(=O)N4CCOCC4)cc3)nc2c1C,-3,15,0,0,·,·
CCOc1ccccc1N(CC(=O)NCCSc1ccccn1)S(=O)(=O)c1ccc(C)cc1,1,-7,-88,30*,10,6
O=C1C(C=NCCCN2CCCC2=O)=C(O)c2ccccc21,-1,4,-7,18*,28*,13
OCC#CCSc1nnc(-c2ccncc2)o1,-5,20,-43,16*,20*,2
Cn1c(CCNC(=O)c2ccccc2F)nnc1SCC(=O)Nc1nncs1,-1,8,-56,20*,2,3
CC(C)Oc1ccc(C2CNC(=O)C2)cc1 (stereo not given),1,-6,-60,23*,1,65*
CCOc1ccc(S(=O)(=O)N2CCNC(=O)C2)cc1,0,0,-57,20*,0,2
CCCCc1nnc(NC(=O)C2CC(=O)N(Cc3ccccc3)C2)s1 (stereo not given),-1,5,-14,5,·,·

# Screening results deposited in PubChem BioAssay by The Scripps Research Institute Molecular Screening Center.
